Assay [1] has as its target Cytochrome P450 2C9 (Homo sapiens) (UniProt P11712). Description: Cytochrome P450 family 2 subfamily C member 9 (CYP2C9) small molecule antagonists: luciferase biochemical (cell-free) qHTS assay (AID 1645842; active means well fitted curve in the direction sought with a large enough effect in the repeat runs; an effect the other way counts as inactive or inconclusive; further: on the % scale 0 is the no-effect control and ±100 the full control effect; nearly all actives have a fitted effect of over 55% in size). The method, boiled down:
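P450-Glo CYP2C9 system: proluciferin substrate with enzyme in mix containing 0.4% BSA, 10 min at room temperature, then NADPH regeneration solution added and incubated 1 h at 37C. Detection reagent stopped reaction; luminescence read after 20 min as RLU.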
For orientation: qHTS replaces the single test concentration by a dilution series.

In assay [2] the target is Rap guanine nucleotide exchange factor 3 (Homo sapiens) (UniProt O95398). Nature of the assay: Counterscreen qHTS for antagonist of cAMP-regulated guanine nucleotide exchange factor 3 (EPAC1) (AID 1645888). Further: % of control where 0% means no effect. The procedure, abridged:
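Rap1B–BODIPY-GDP (250 nM) with 50 uM GDP; compounds pin-transferred to 9.74 nM–152 uM final (activator) or from 7.32 nM upwards (inhibitor). Fluorescence Ex/Em 480/540 nm read at 5 and 30 min, then after adding cAMP or buffer, at room temperature.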

Assay [3] concerns the target Cytochrome P450 3A4 (Homo sapiens) (UniProt P08684). Nature of the assay: qHTS Assay for Activators of Cytochrome P450 3A4 (AID 885). Further: nearly all actives have a fitted effect of over 65% in size. The method, boiled down: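 Human CYP3A4 dealkylates Luciferin-PPXE to luciferin, which luciferase detection converts to light. Substrate was at its KM (25uM), buffer 200mM KPO4, reaction 60 min at RT.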
A short description of assay [4]: qHTS Assay for Lipid Storage Modulators (AID 1519; calls by dose curve). Particulars: Drosophila S3 cells, BODIPY lipid droplet/cell ratio, laser cytometry, cells loaded with oleic acid; for activity change, negative = inhibition: at 57.5 µM (top of the series). The method, boiled down:
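Cells seeded at 5,000 per well were treated with compounds over a concentration series and loaded with oleic acid (400 uM, as added). Lipid droplet fluorescence (488 nm excitation, 500-530 nm channel) was read by laser-scanning cytometry and normalized to 20 uM Triacsin C.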

For assay [5], the target named is DNA dC->dU-editing enzyme APOBEC-3G (Homo sapiens) (UniProt Q9HC16). Nature of the assay: qHTS for inhibitors of Vif-A3G interactions: Validation (AID 588379). Further: 0% is about no effect. The method, boiled down:
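Yellow fluorescence (Ex 488, Em 500-530) of Vif-coexpressing HeLa A3G-eYFP cells, scanned by Acumen cytometer, reports blocked A3G degradation. Cells plated at 700/well overnight at 37 deg C before compound addition, then a further overnight compound incubation at 37 deg C.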

Assay [6] addresses Rap guanine nucleotide exchange factor 3 (Homo sapiens) (UniProt O95398). Nature of the assay: Confirmatory qHTS for agonist of cAMP-regulated guanine nucleotide exchange factor 3 (EPAC1) (AID 1645881).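 Further: EPAC1 catalysed release of BODIPY-GDP from Rap1B seen as fluorescence loss; 100% = effect of cAMP agonist control; nearly all actives have a fitted effect of over 75% in size.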
The target in assay [7] is Rap guanine nucleotide exchange factor 4 (Homo sapiens) (UniProt Q8WZA2). Description: Confirmatory qHTS for agonist of cAMP-regulated guanine nucleotide exchange factor 4 (EPAC2) (AID 1645884).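 Further: nucleotide exchange releases bodipy-GDP from Rap1 and this lowers its fluorescence; on the % scale 0 is the no-effect control and ±100 the full control effect; nearly all actives have a fitted effect of over 65% in size.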
For assay [8] the target is unchanged. Nature of the assay: Confirmatory qHTS for antagonist of cAMP-regulated guanine nucleotide exchange factor 4 (EPAC2) (AID 1645885). Further: nearly all actives have a fitted effect of over 25% in size. Further: potency means the concentration at half of the fitted maximal effect.
The target in assay [9] is Lysosomal acid glucosylceramidase (Homo sapiens) (UniProt P04062). Nature of the assay: Glucocerebrosidase-p2 (AID 348; in the data active means potency below about 10 µM; further: potency means the concentration at half of the fitted maximal effect). The conditions noted are these: purified GBA, blue fluorogenic substrate, 40 min. The procedure, abridged: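 Normal human glucocerebrosidase (0.2 nM) with blue fluorogenic substrate (80 uM final) in citrate/phosphate pH 5.9 with 10mM sodium taurocholate, 0.01% tween-20; 40 min RT, NaOH/glycine stop; fluorescence Ex 365/Em 440; AC50 from a titration from 0.6 nM upwards.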

The nature of assay [10]: AP1 Signaling Pathway (AID 357; active means well fitted curve in either direction with a large enough effect, not every such curve was filed as active;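 further: ME-180 reporter cells stimulated with EGF at its EC50 level; on the % scale 0 is the no-effect control and ±100 the full control effect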). Particulars: ME-180 AP-1-bla reporter, EGF-induced, beta-lactamase ratio, 5 h; at 7.69 µM (top of the series) unless noted. The procedure, abridged: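 In this screen, ME-180 cells in Opti-MEM with 0.5% dialyzed FBS received EC50 EGF and compound titrations for 5 h. AP-1 reporter beta-lactamase was detected via CCF4 ratio, giving AC50 for positive and negative modulators.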

The target in assay [11] is Cytochrome P450 1A2 (Homo sapiens) (UniProt P05177). Description: p450-cyp1a2 (AID 410; calls by dose curve; further: potency means the concentration at half of the fitted maximal effect). The procedure, abridged:
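20nM CYP1A2, 100uM Luciferin-ME (=Km), 100mM KPO4; cpd 10 min RT; +NADPH regen, 60 min RT; stop/detect 20 min; luminescence. Normalized to furafylline 57 uM = full inhibition.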

A short description of assay [12]: NFAT Signaling Pathway (AID 444; active means well fitted curve in either direction with a large enough effect, not every such curve was filed as active;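 further: carbachol stimulus at about its EC50 of 1 µM final; on the % scale 0 is the no-effect control and ±100 the full control effect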). Particulars: Jurkat NFAT-bla M1, carbachol, beta-lactamase ratio, 5 h; at 7.69 µM (top of the series) unless noted. The procedure, abridged:
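Jurkat cells with NFAT-driven β-lactamase reporter and co-expressed M1 receptor, stimulated with carbachol (final 1 uM, ~EC50), compound titration, 5 h at 37 °C. CCF4 loaded 1 h at RT; 460/530 nm ratio gave %activity and AC50.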

Assay [13] can be described thus: Stat Signaling Pathway (AID 446; active means well fitted curve in either direction with a large enough effect, not every such curve was filed as active;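 further: ME-180 cervical cancer cells given 40 pM IL-6 alongside compound; SIE-controlled beta-lactamase reporter measured as 460/530 nm FRET emission ratio; on the % scale 0 is the no-effect control and ±100 the full control effect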). Particulars: ME-180 (cervical carcinoma) SIE beta-lactamase reporter, IL-6 stimulated, 5 h; at 7.69 µM (top of the series) unless noted. The method, boiled down: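 Normalization used AC90 stimulation (300 pM IL-6) and AC90 inhibition (125 nM pan-JAK inhibitor at 40 pM IL-6). The underlying signal is SIE-driven beta-lactamase in ME-180 cells after 5 h IL-6 exposure with compound.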

Assay [14] concerns the target Glucocorticoid receptor (Homo sapiens) (UniProt P04150). Nature of the assay: GR-GFP Redistribution (AID 450;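 active means compounds whose dose series gives a full or clear partial fitted curve of increased nuclear translocation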; further: potency means the concentration at half of the fitted maximal effect). The conditions noted are these: U2OS GR-GFP nuclear translocation, laser cytometry, 2 h.
The target of assay [15] is Mitogen-activated protein kinase 10 (Mus musculus) (UniProt Q61831). Nature of the assay: JNK3 AlphaScreen Assay (AID 530; active means well fitted curve in either direction with a large enough effect, not every such curve was filed as active;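 further: kinase came from lysate of stimulated human HepG2 cells; signal reports phosphorylation of biotinylated GST-cJun 1-79 at Ser73 with 10 µM ATP; on the % scale 0 is the no-effect control and ±100 the full control effect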). The procedure, abridged:
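HepG2 lysate (IL-1b/TNFa pre-activated) + biotin-GST-cJun 1-79 + anti-pSer73 cJun; cpd titration, 15 min RT; ATP 10 uM start; Tris pH 7.6, MgCl2, DTT, vanadate; beads in EDTA buffer; AlphaScreen.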
(In general: Alpha assays give light when donor and acceptor beads are brought close together.)

The target in assay [16] is Cytochrome P450 3A4 (Homo sapiens) (UniProt P08684). Nature of the assay: qHTS Assay for Inhibitors and Substrates of Cytochrome P450 3A4 (AID 884). Further: potency means the concentration at half of the fitted maximal effect; nearly all actives have a fitted effect of over 50% in size. The method, boiled down: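 Luminescent readout of luciferin produced by CYP3A4 (20 nM) dealkylation of Luciferin-PPXE, 25 uM (its KM). NADPH-driven reaction ran 60 min at RT after 10 min compound preincubation; data scaled to 57 uM ketoconazole as 100% inhibition.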

Assay [17] has as its target Cytochrome P450 2D6 (Homo sapiens) (UniProt P10635). Nature of the assay: qHTS Assay for Inhibitors and Substrates of Cytochrome P450 2D6 (AID 891). Further: potency means the concentration at half of the fitted maximal effect; nearly all actives have a fitted effect of over 60% in size. The procedure, abridged:
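Luminescent read-out of luciferin formed by 5 nM human CYP2D6 demethylating 30 uM Luciferin-ME EGE (Km level) over 60 min at room temperature after NADPH regeneration addition. Data normalized to full inhibition by 1.43 uM quinidine.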

The target in assay [18] is Cytochrome P450 2C19 (Homo sapiens) (UniProt P33261). Nature of the assay: qHTS Assay for Inhibitors and Substrates of Cytochrome P450 2C19 (AID 899). Further: potency means the concentration at half of the fitted maximal effect; nearly all actives have a fitted effect of over 60% in size. The method, boiled down: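 Signal comes from luciferase acting on luciferin released by CYP2C19-mediated hydroxylation of Luciferin-H EGE, 10uM (KM). Assay mix: 5nM enzyme, 50mM KPO4; 60 min at 37C with NADPH regeneration. Data normalized against 57uM ketoconazole.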

A short description of assay [19]: Confirmation and Secondary Assay for Modulators of Hemoglobin Beta Chain Splicing at IVS2 654 locus (AID 910).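 Further: HeLa cells stably carrying EGFP split by mutant beta-globin IVS2-654 intron; % of control where 0% means no effect.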 The procedure, abridged: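 HeLa cells stably expressing EGFP interrupted by β-globin IVS2-654 intron, seeded overnight in Opti-MEM/2% FCS, then treated 2 days at 37 °C. Restored splicing read as total peak GFP intensity per well by laser scanning cytometry (488 nm excitation, 500–520 nm emission); 500 nM antisense PNA as control.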

Assay [20] is described as follows: Confirmation and Secondary Assay for Modulators of Hemoglobin Beta Chain Splicing at IVS2 705 locus (AID 930).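 Further: HeLa cells stably expressing the EGFP-705 splicing reporter; GFP fluorescence per well restored by corrected splicing of the IVS2-705 intron in EGFP; % of control where 0% means no effect.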 The procedure, abridged: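 First, HeLa EGFP-705 cells are seeded at 500/well in Optimem with 2% FCS and left overnight. Next, compound or DMSO is added for 2 days. Finally wells are laser-scanned and total peak GFP intensity scored.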
Assay [21] has as its target Ubiquitin carboxyl-terminal hydrolase 1 (Homo sapiens) (UniProt O94782). Description: Inhibitors of USP1/UAF1: Pilot qHTS (AID 504865).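 Further: rhodamine fluorescence freed from ubiquitin-rhodamine substrate followed over time; top concentration of the series differs between compounds; on the % scale 0 is the no-effect control and ±100 the full control effect; nearly all actives have a fitted effect of over 35% in size.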 The procedure, abridged:
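In 50mM HEPES pH 7.8 containing 0.5mM EDTA, 1mM TCEP, 0.1 mg/ml BSA and 0.01% Tween-20, 1nM USP1/UAF1 is exposed to compound for 15 min, then Ub-Rho (150nM final) is added and fluorescence is read over time.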

Assay [22] addresses Rap guanine nucleotide exchange factor 3 (Homo sapiens) (UniProt O95398). Nature of the assay: Confirmatory qHTS for antagonist of cAMP-regulated guanine nucleotide exchange factor 3 (EPAC1) (AID 1645880).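 Further: plate controls were DMSO only for no effect and full effect of the ATA control for full effect; nearly all actives have a fitted effect of over 55% in size.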 The procedure, abridged:
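Released BODIPY-GDP fluoresces less than Rap1-bound BODIPY-GDP; the signal is followed at 480/540 nm at 5-min intervals over 30 min, after 5 min at room temperature. Reactions contain 100 nM EPAC1, 250 nM RAP1B-BODIPY-GDP and 50 uM GDP; results are normalized to ATA and DMSO.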

Where [23] appears, read: measured here: cell count channel max response.
The mark [24] stands for this setting: measured here: lipid channel max response.

Results filed as inconclusive are left out. Activity calls are given as the source filed them. Unless noted, the call rests on the fitted dose curve; in most records, active means well fitted curve in the direction sought with a large enough effect; inconclusive means small, poorly fitted or top-dose-only effect, or another doubt; inactive means no such curve, though single readings can be large; an effect the other way counts as inactive or inconclusive.

Chain of Ubiquitin carboxyl-terminal hydrolase 1 (Homo sapiens) (O94782 whole entry, looked up): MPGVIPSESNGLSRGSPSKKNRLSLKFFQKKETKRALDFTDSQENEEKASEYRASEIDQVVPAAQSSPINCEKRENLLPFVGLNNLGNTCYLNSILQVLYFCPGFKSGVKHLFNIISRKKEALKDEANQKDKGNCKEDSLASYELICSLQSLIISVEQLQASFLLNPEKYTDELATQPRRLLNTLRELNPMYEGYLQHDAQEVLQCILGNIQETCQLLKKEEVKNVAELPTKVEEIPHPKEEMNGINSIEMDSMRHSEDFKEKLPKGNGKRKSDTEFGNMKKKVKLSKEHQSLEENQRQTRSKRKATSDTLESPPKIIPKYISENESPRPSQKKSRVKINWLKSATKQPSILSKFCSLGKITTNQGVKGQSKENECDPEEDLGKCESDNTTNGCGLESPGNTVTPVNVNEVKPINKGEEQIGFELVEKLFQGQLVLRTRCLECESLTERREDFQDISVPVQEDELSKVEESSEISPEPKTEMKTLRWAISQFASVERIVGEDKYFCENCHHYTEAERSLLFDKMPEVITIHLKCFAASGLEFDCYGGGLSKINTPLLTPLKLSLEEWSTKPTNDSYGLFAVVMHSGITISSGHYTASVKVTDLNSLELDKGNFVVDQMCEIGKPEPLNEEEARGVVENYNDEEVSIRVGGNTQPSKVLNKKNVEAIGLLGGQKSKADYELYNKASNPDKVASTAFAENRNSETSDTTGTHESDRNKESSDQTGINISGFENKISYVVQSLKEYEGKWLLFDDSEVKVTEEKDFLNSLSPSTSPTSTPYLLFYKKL
Chain of Cytochrome P450 3A4 (Homo sapiens) (P08684 whole entry, looked up): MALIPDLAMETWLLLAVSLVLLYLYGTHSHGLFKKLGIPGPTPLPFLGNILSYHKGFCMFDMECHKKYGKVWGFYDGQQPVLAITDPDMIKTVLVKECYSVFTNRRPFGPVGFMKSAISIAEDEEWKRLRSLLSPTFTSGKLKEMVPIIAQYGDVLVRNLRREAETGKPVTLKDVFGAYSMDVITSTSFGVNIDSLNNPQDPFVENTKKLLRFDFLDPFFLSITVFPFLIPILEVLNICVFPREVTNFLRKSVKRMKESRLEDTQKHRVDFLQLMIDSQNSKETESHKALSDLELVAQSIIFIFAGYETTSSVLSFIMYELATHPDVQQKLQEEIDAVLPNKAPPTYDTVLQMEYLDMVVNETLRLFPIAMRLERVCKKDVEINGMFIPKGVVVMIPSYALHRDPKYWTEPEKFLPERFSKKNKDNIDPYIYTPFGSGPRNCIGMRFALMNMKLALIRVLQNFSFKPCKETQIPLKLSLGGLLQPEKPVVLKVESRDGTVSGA
Chain of Rap guanine nucleotide exchange factor 3 (Homo sapiens) (O95398 whole entry, looked up): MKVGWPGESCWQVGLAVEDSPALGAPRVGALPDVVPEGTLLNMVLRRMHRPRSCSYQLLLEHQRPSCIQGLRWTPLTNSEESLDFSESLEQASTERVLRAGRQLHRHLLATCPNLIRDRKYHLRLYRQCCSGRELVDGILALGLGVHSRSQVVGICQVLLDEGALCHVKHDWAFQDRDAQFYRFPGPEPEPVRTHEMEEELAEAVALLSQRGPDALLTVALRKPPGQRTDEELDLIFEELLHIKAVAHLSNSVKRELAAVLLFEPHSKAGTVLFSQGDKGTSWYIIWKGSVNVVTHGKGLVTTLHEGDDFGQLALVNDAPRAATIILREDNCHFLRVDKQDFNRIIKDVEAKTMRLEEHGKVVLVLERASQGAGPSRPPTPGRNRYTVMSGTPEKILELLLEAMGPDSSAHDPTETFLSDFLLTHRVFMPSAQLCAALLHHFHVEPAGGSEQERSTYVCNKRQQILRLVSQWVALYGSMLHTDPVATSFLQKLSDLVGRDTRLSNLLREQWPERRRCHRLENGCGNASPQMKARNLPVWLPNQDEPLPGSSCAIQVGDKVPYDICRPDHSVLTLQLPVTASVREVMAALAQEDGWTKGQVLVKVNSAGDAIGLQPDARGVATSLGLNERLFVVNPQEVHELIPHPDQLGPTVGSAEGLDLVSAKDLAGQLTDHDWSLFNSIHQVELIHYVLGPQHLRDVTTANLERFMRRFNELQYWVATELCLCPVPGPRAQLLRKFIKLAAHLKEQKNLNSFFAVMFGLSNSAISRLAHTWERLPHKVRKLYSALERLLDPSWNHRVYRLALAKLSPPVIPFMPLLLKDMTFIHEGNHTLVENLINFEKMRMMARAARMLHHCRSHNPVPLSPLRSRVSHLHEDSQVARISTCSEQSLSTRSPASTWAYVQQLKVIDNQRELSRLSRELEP
Chain of Rap guanine nucleotide exchange factor 4 (Homo sapiens) (Q8WZA2 whole entry, looked up): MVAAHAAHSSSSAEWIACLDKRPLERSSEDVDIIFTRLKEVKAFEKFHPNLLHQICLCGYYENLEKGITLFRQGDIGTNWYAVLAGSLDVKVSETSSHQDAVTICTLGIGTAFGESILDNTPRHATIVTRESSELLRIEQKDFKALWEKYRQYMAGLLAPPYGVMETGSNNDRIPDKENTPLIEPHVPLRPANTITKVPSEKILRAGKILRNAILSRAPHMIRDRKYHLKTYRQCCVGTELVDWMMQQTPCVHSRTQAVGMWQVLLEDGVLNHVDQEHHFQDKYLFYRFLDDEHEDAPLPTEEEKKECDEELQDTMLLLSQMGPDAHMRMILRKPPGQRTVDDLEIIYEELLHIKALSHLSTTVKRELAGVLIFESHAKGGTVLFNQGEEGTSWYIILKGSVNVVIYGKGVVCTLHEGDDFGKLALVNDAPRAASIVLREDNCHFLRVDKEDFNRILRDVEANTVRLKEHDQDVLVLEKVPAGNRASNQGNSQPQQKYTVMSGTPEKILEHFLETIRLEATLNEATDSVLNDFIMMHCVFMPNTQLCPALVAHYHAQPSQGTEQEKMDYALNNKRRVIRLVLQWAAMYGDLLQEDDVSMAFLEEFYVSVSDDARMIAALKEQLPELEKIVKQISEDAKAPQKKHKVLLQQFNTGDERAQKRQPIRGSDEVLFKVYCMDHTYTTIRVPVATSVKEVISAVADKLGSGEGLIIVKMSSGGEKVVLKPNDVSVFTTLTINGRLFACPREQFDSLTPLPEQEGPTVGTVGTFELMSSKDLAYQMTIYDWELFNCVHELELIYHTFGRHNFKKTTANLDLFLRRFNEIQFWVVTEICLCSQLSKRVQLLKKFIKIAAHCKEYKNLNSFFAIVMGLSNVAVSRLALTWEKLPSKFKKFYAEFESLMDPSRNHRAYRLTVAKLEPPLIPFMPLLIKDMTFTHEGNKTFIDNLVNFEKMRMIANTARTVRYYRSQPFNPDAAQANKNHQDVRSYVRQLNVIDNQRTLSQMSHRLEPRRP
Chain of DNA dC->dU-editing enzyme APOBEC-3G (Homo sapiens) (Q9HC16 whole entry, looked up): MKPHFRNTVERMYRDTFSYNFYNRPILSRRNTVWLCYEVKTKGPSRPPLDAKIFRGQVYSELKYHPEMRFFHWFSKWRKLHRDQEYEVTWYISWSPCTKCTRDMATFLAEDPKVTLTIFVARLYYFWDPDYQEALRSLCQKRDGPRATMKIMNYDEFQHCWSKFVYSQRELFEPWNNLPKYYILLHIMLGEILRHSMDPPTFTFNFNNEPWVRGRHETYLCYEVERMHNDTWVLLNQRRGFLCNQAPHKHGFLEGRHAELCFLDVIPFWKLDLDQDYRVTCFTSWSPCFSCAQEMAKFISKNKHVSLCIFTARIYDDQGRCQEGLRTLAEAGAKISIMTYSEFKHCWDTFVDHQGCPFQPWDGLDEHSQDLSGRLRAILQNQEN
Chain of Cytochrome P450 2C9 (Homo sapiens) (P11712 whole entry, looked up): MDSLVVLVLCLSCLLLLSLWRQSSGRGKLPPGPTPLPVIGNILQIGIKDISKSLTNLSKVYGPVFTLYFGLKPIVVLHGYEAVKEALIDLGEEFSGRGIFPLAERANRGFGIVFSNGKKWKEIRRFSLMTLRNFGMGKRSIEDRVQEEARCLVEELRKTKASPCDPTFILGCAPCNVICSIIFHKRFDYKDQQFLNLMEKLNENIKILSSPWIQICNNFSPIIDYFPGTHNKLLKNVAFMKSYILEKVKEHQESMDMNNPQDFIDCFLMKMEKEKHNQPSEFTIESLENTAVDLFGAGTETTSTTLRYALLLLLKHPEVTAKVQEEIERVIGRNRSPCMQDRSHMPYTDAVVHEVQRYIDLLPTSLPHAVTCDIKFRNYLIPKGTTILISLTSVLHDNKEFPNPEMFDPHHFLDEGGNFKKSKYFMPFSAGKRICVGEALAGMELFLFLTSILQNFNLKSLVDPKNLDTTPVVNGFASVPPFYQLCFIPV
Chain of Cytochrome P450 2C19 (Homo sapiens) (P33261 whole entry, looked up): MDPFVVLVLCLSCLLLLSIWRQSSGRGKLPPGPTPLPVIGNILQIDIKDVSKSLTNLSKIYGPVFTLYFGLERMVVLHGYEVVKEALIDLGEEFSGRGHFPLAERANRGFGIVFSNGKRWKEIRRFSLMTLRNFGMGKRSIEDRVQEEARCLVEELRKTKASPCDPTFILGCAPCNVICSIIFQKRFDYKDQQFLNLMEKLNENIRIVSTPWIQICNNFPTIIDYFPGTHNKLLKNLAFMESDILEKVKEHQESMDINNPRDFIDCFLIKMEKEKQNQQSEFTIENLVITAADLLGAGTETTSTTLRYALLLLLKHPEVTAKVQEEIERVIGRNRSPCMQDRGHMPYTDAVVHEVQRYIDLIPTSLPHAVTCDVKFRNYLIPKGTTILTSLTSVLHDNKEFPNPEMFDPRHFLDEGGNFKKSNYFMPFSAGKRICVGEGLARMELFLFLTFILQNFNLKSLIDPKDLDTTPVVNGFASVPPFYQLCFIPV

Take `COC(=O)c1c(C)cc(OC(=O)c2c(C)cc(O)c(C=O)c2O)c(C)c1O`: the Potency entry in assay [1] was “inactive”.
`NC(Cc1ccc(O)c(O)c1)C(=O)O` (centres undefined): the Potency entry in assay [1] is “inactive”.
`C=CCc1ccc(OC(=O)c2ccccc2)c(OC)c1`: the activity change, negative = inhibition in [2] was -3.32% [at 30.8 µM] (inactive).
Consider `CN(Cc1ccco1)c1ncnc2ccc(-c3ccc4c(c3)OCO4)cc12`, for which, in assay [2], the outcome was inactive.
Turning to `CC1(C)[C@@H](O)CC[C@]2(C)C3C(=O)C=C4C5C[C@@](C)(C(=O)O)CC[C@]5(C)CC[C@@]4(C)[C@]3(C)CC[C@@H]12` (some centres undefined), the Potency result in assay [3], in [6] and in assay [7] was “inactive” in each case. Also, in assay [4], the activity change, negative = inhibition is 2.84% (inactive). The max response in [4] (setting [23]) was found to be 8.09%; in assay [4] (setting [24]) it was 11.1%. For the same molecule, the molecule was classed as inactive in assay [5]. Moreover, in [8], the Potency is 5.55 µM (active).
As for `COc1cccc(-c2cncnc2NCc2ccc(OC)cc2OC)c1`, the Potency in assay [9] was > 11.4 µM (inactive); in assay [11], 3.98 µM (active); in assay [14], > 46 µM (inactive); in assay [16], 0.501 µM (active); in assay [17], 7.94 µM (active); in assay [18], 1.26 µM (active). Besides, in assay [8], the Potency was 44.1 µM (active). The activity change, negative = inhibition is -7.15% (inactive) in assay [10], -10.1% (inactive) in assay [12] and 7.71% (inactive) in assay [4]. The activity, negative = inhibition in [13] is -6.14% (inactive). The Potency entry in [15], in assay [3], in [19], in assay [6] and in [7] was “inactive” in each case. Moreover, the max response in assay [4] (setting [23]) was determined as 3.12%; in assay [4] (setting [24]), 8.96%.
For `COc1ccc2c(c1)[C@@]1(C)CCC[C@](C)(CO)C1CC2` (some centres undefined), the figures for the Potency in [16] and in [8] were 10 µM (active) and 39.3 µM (active), respectively. The Potency result in assay [3], in [6] and in assay [7] was “inactive” in each case. Besides, in [4], the activity change, negative = inhibition was 8.34% (inactive). In addition, the max response came to 17.7% in [4] (setting [23]) and 28.8% in assay [4] (setting [24]). The call in assay [5] was inactive.
With `COc1cc(C/C=C/c2ccccc2)c(OC)cc1O`, the Potency entry in assay [3], in [19], in assay [21], in assay [22], in [6] and in [7] was “inactive” throughout. In assay [8], the Potency result was “inactive”. For the same molecule, the molecule was classed as inactive in assay [20]. Besides, the activity change, negative = inhibition in [4] was 1.85% (inactive). Besides, the max response was 4.35% in [4] (setting [23]) and 7.15% in assay [4] (setting [24]).
With `COc1ccc2c(c1)OC/C(=C/c1ccc(O)c(O)c1)C2=O`, in assay [16], the Potency was 31.6 µM (active). Besides, the Potency entry in assay [3], in assay [21], in assay [6], in [7] and in assay [8] was “inactive” throughout. Moreover, in assay [20], the result was inactive. Further, the activity change, negative = inhibition in assay [4] is 9.34% (inactive). In addition, the max response in assay [4] (setting [23]) turned out to be 0.529%; in assay [4] (setting [24]), 11.7%.
With `NCC1OC(n2cnc3c(=O)[nH]c(N)nc32)C(O)C1O` (centres undefined), the molecule was called inactive in [20]. Also, the activity change, negative = inhibition in [4] is 2.55% (inactive). In addition, the max response in assay [4] (setting [23]) is -3.82%; in assay [4] (setting [24]), -2.83%. Besides, the Potency entry in [21], in [22], in assay [6], in [7] and in assay [8] was “inactive” throughout.

These data come from PubChem BioAssay (NCATS).
